Bioassay records: PubChem, Sanford-Burnham Center for Chemical Genomics
A selection: hits, their analogues and other compounds. The true share with any hit is near 28%.
CYP2C9 activ: human CYP2C9 activators, primary screen, biochemical, luminescence; Cytochrome P450 2C9 (Homo sapiens), P11712; recombinant CYP2C9, luciferin-H conversion; active compounds read high; factor 1 = untreated enzyme, 0 = blocked; activation factor at 5 µM; hit rate 1.4% among 96,000;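 active means activation factor of 2 or more for CYP2C9 at a 5 µM dose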;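 further: 0 = sulfaphenazole-blocked wells and 1 = vehicle-only wells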
Target sequence (P11712 whole entry, looked up): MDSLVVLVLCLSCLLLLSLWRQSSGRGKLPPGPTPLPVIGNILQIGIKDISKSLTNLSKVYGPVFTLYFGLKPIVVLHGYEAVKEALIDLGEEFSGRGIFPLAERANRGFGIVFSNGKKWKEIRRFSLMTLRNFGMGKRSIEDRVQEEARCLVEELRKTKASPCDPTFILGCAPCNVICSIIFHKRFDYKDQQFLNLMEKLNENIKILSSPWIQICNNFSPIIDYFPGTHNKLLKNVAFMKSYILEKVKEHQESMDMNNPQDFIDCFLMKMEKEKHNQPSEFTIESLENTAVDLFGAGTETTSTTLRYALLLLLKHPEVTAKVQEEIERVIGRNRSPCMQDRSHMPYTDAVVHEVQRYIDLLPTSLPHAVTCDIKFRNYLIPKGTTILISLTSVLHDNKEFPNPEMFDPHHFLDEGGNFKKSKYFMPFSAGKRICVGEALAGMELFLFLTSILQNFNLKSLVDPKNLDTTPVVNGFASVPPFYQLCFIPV
CYP2C9 inhib: blockers of cytochrome P450 2C9 activity – biochemical, luminescence, ADME assay, primary screen; AID 777, 2007; inhibition, % at 5 µM; CYP2C9 Supersomes, luciferin-H conversion; hit rate 20% among 96,000;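 active means blocking of liver enzyme CYP2C9 beyond about 50% at 5 µM, limit read from the data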
CYP2C19 activ: human CYP2C19 activators, primary screen, biochemical, luminescence | Cytochrome P450 2C19 (Homo sapiens), P33261 | activation factor at 5 µM | 96,000 tested, under 10 active | AID 1025, 2008 | recombinant CYP2C19, luciferin-H EGE luminescence; active compounds read high; 0 = fully inhibited enzyme, 1 = untreated enzyme;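 active means activation factor of at least 2 at 5 µM in the primary screen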;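 further: 0 = wells with 2.5 mM tranylcypromine and 1 = vehicle-only wells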
Pyk2 oligo antag: antagonists of Pyk2 self-association, primary screen, Q293 cells, FERM NanoBiT luminescence, HTS | z-score (the deposit names both 25 µM and 10 µM) | Protein-tyrosine kinase 2-beta (Homo sapiens), Q14289 | hit rate 0.83% among 99,000 | active compounds read low | AID 1347419, 2020;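 active means Z-score of -3 or lower, scaled per plate to the spread of control and sample wells; inactive means z-score above -3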;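 further: negative z-score means lost luminescence so less FERM oligomerization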
CYP2C19 inhib: blockers of cytochrome P450 2C19 activity – biochemical, luminescence, ADME assay, primary screen; P33261; CYP2C19 Supersomes, luciferin-H EGE luminescence, 30 min; inhibition, % at 5 µM; hit rate 21% among 96,000; AID 778, 2007;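 active means CYP2C19 inhibition above a set limit at 5 µM in the primary screen, cut at about 50% in these data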;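 further: plate controls were negative control wells for no effect and 2.5 mM tranylcypromine positive control for full effect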
Starred values were filed as active, the others as inactive; · = no result shown.

SMILES	CYP2C9 activ	CYP2C9 inhib	CYP2C19 activ	Pyk2 oligo antag	CYP2C19 inhib
Cc1ccc(-c2cnc(N)n2C)cc1C	0.9	11	0.7	1.7	33
Cc1cc(N2CCN(S(=O)(=O)c3ccccc3)CC2)c2ccccc2n1	0.6	44	0.3	-0.8	65*
COCCNC(=O)CN(C(=O)CCC(=O)Nc1ccccn1)c1ccc(F)c(Cl)c1	0.8	18	0.7	0.33	30
COc1ccc(NC(=O)CN2CCC(C)CC2)c([N+](=O)[O-])c1	0.5	54*	0.4	-0.99	65*
COc1cc(CN2CCN(c3ccccc3F)CC2)cc(OC)c1O	0.9	14	0.2	0.74	80*
O=C(Nc1cc(N2CCOCC2)ncn1)NC1(C(F)(F)F)Oc2ccccc2O1	·	·	·	0.75	·
O=C(COC(=O)c1ccccn1)Nc1cccc(Cl)c1Cl	0.8	22	0.2	0.61	84*
O=C(Cn1cc2c(n1)CCCCC2)NCc1ccccc1	2.5*	-154	0.2	·	84*
COCCN(C(=O)c1cccc(OC)c1)c1nnc(-c2ccncc2)s1	0.2	80*	0	0.59	100*
COc1cc2[nH]c(=O)n(CCCCCC(=O)N3CC=C(c4ccccc4)CC3)c(=O)c2cc1OC	0.4	61*	0.2	-2.3	83*
c1ccc2c(c1)CCN(CCCNc1nc3ccccc3n3cnnc13)C2	1.1	-8	1	·	0
O=C(NCc1ccc2c(c1)OCO2)c1ccc(Cl)c(S(=O)(=O)N2CCOCC2)c1	0.3	68*	0.6	-0.56	38
O=C(CSc1ccc(-c2nc3ccccc3[nH]2)cn1)Nc1ccc2c(c1)OCCO2	0.6	37	0.9	-0.38	7
COc1ccc(-c2oc(NC(=O)CSc3nncn3C)c(C#N)c2-c2ccc(OC)cc2)cc1	0.4	58*	0.6	-3.8*	39
O=C(O)CC(CP(=O)(c1ccccc1)c1ccccc1)C(=O)O (stereo not drawn)	1.2	-18	1.1	-0.08	-12
COc1ccc(C(=O)c2ccc(OC)cc2O)c(O)c1	1.2	-15	0.6	-1.1	38
COc1ccc(-c2nnc(SCc3ccccc3)n2N)cc1	1.1	-8	0.8	-0.48	21
Cc1ccc(C(=O)c2c(NC(=O)c3ccccc3C)sc(C)c2C)cc1	0.2	78*	0.7	0.43	30
CCOC(=O)c1cnc(SC)nc1N	0.9	12	0.6	-0.07	36
Cn1nc(C(F)(F)F)c(C(=O)Nc2ccc(F)cc2F)c1Oc1cccc(Cl)c1	0.8	22	0.9	-0.33	14
Cc1ccc(-c2nc3ccccc3[nH]2)cc1NC(=O)/C=C/c1ccco1	0.2	79*	0.5	-0.9	47
COc1cccc(C(c2sc3nc(C)nn3c2O)N2CCc3ccccc3C2)c1 (stereo not drawn)	0.5	53*	0.2	·	78*
COc1cc(C)c(C(C)C)cc1S(=O)(=O)N1CCOCC1	2*	-99	0.7	-1.3	34
CCOc1cc(NC(=S)NCCCN2CCOCC2)c(OCC)cc1NC(=O)CC(C)C	0.9	6	0.7	0.9	31
Cc1cccc(N2CCN(C(=O)C(C)C)CC2)c1C	0.8	17	0.8	-0.05	18
SMILES	CYP2C9 activ	CYP2C9 inhib	CYP2C19 activ	Pyk2 oligo antag	CYP2C19 inhib
COc1ccccc1N1CCN(S(=O)(=O)Cc2ccccc2Cl)CC1	4.3*	-331	0.3	-0.43	73*
CCOC(=O)c1sc(NC(=O)CSc2nnc(Cc3ccccc3)o2)c(C(=O)OCC)c1C	0.2	78*	0.5	-0.51	54*
CS(=O)(=O)N(CC(=O)NCC1CCCO1)Cc1ccc(Cl)cc1 (stereo not drawn)	1	4	0.2	-0.22	78*
CCOC(=O)COc1c(Br)cc(C2NC(=O)NC(C)=C2C(C)=O)cc1OC (stereo not drawn)	·	·	·	0.21	·
O=C(Nc1ccc(OCC(F)(F)C(F)F)c(C(F)(F)F)c1)c1ccccc1O	1.3	-29	0.7	-2.5	26
COc1ccc(C2=NNC(c3cccs3)=Nc3ccc(OC)cc32)cc1	·	·	·	-0.91	·
COc1ccc(NC(=O)Cc2ccccc2)cc1	·	·	·	0.45	·
O=S(=O)(c1ccc(Br)cc1)N1CCCC1c1nc2ccccc2s1 (stereo not drawn)	·	·	·	-0.68	·
COc1cccc(NS(=O)(=O)c2ccc3[nH]cc(C(=O)NCCC(C)C)c(=O)c3c2)c1	0.3	70*	0.9	-1.7	13
CC(=O)N1CCN(c2ccccc2NC(=O)COc2ccc(Cl)cc2Cl)CC1	0.5	46	0.2	-2.5	78*
COc1ccc(S(=O)(=O)N2CCC(C(=O)Nc3ccc4c(c3)OCCO4)CC2)cc1OC	0.7	32	1.1	0.24	-5
CC(=O)Nc1ccc(NC(=O)CSC2=NCCS2)cc1	0.2	81*	0.4	0.79	55*
CCOC(=O)c1[nH]c(C)c(C(=O)OCC)c1C	0.2	75*	0.2	·	84*
C=CCn1c(SCCC#N)nnc1-c1ccncc1	0.9	9	0.4	1	55*
CCCS(=O)(=O)N1CCC(C(=O)NCc2ccco2)CC1	0.9	7	1	0.26	2
Cc1cc(C(=O)NCCC2=CCCCC2)no1	1	-2	0.5	0.45	48
COc1ccc(C(=O)/C=C/c2cn(CN3CCN(C)CC3)c3ccccc23)cc1	0.3	68*	0.3	-2.6	67*
CCNC(=O)C1CCCN1S(=O)(=O)c1ccc(OC)cc1 (stereo not drawn)	1.5	-50	1.1	-0.81	-9
CC(C)C(NC(=O)c1ccco1)C(=O)NCC(c1ccco1)N1CCCCC1 (stereo not drawn)	0.7	30	0.7	0.83	31
CN1CC[n+]2c(CN3C(=O)c4ccccc4C3=O)csc21	1.1	-13	1.1	-0.63	-9
CCCc1cc(Nc2c(C)n(C)n(-c3ccccc3)c2=O)n2c(nc3ccccc32)c1C#N	0.4	62*	0.9	-2.6	6
CCCn1nc(NC(=O)c2ccncc2)c2cc3ccccc3nc21	0.1	95*	0.1	-2.7	93*
C=CCSc1nnc2nc3[nH]c4c(C)cccc4c3nn12	1	3	1	0.91	-4
Cc1cc(N(C)C)nc(SC(C)C)n1	1.2	-23	1	-0.27	-1
CCc1nn2c(=O)cc(N3CCN(c4cc(C)nc5ccccc45)CC3)nc2s1	1.1	-7	1	·	-4
CC(SCCc1ccccn1)C(=O)O (stereo not drawn)	1.1	-7	0.8	0.86	16
CC(NC(=O)Nn1cnnc1)(C(F)(F)F)C(F)(F)F	0.8	16	1.1	0	-8
O=C(COC(=O)c1cc(S(=O)(=O)NCc2ccccc2)ccc1O)NCc1ccccc1	0.5	46	0.9	1.2	8
CCOC(=O)c1c(C)[nH]c(C(=O)CSc2nnnn2-c2ccc(C)cc2)c1C	0.6	36	0.5	0.13	54*
